Test [1] in a line: E. coli DRC41 culture turbidity changes, primary screen, E. coli filamentation inducer project, strain DRC41, OD650, 48 h (AID 1152).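 Further: E. coli MC1000 strain DRC41 lacking acrAB efflux pump and sulA.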 The note with it: E. coli DRC41 (acrAB sulA), higher = more signal, called active from +8 up or from −8 down.
Test [2] in a line: small-molecule binders of probe aLefty1, primary screen, biochemical, small-molecule microarray, 635/667 nm fluorescence (AID 1153).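 Further: score merges spot fluorescence with signal-to-noise ratio from the scanned slide images.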 The note with it: higher = more signal.
The nature of test [3]: PSAC antagonists in infected red cells, primary screen, cell-based, P. falciparum Indochina, OD700, 1 h (AID 1154). Particulars: P. falciparum Indochina infected RBC osmotic lysis, higher = more signal, called active from +8 up or from −8 down.
Test [4] in a line: PSAC antagonists in infected red cells, primary screen, cell-based, P. falciparum Indochina, OD700, 2 h (AID 1155).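 Further: lysis reports solute entry through the parasite surface anion channel PSAC; channel blockers reduce lysis of infected cells.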 The note with it: P. falciparum Indochina infected erythrocytes, osmotic lysis OD700; higher = more signal, called active from +8 up or from −8 down.
Test [5] is described as follows: osmotic lysis modulators in infected erythrocytes, primary screen, PSAC antagonist project, cell-based, P. falciparum Indochina, OD700, 3 h (AID 1156). The note with it: higher = more signal, called active from +8 up or from −8 down.
A short description of test [6]: PSAC antagonists in infected red cells, primary screen, cell-based, P. falciparum Indochina, OD700, 18 h (AID 1157). The note with it: P. falciparum Indochina infected erythrocytes, osmotic lysis OD700, 18 h; higher = more signal, called active from +8 up or from −8 down.
The nature of test [7]: modulators of S6 phosphorylation in cells, primary screen, cell-based, A549, cytoblot, luminescence, serum-stimulated (AID 1158).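 Further: serum-stimulated A549 lung adenocarcinoma cells; signal is phosphorylated S6 detected by cytoblot immunostaining with HRP secondary.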 Particulars: A549 phospho-S6 cytoblot, 5 h, higher = more signal.
For test [8], the target named is NADPH oxidase 2 (Homo sapiens) (UniProt P04839). Kind of test: NOX2-dependent H2O2 signal modulators, primary screen, NOX inhibitor project, cell-based, HEK293-NOX2, PMA-stimulated, Amplex Red fluorescence (AID 1159). Further: test concentration not given here. Particulars: 45 min, higher = more signal, called active from +8 up or from −8 down.
Test [9] deals with NADPH oxidase 4 (Homo sapiens) (UniProt Q9NPH5). Nature of the test: NOX4-dependent H2O2 signal modulators, primary screen, NOX inhibitor project, cell-based, HEK293-NOX4, tetracycline-induced, Amplex Red fluorescence (AID 1160). The note with it: 45 min, higher = more signal, called active from +8 up or from −8 down.
In test [10] the target is NADPH oxidase 5 (Homo sapiens) (UniProt Q96PH1). Kind of test: NOX5-dependent H2O2 signal modulators, primary screen, NOX inhibitor project, cell-based, HEK293-NOX5, Amplex Red fluorescence (AID 1161). The note with it: HEK293-NOX5, ionomycin, 45 min, higher = more signal.

Calls of active or inactive are those of the source.

NADPH oxidase 5 (Homo sapiens), sequence (Q96PH1 whole entry, looked up): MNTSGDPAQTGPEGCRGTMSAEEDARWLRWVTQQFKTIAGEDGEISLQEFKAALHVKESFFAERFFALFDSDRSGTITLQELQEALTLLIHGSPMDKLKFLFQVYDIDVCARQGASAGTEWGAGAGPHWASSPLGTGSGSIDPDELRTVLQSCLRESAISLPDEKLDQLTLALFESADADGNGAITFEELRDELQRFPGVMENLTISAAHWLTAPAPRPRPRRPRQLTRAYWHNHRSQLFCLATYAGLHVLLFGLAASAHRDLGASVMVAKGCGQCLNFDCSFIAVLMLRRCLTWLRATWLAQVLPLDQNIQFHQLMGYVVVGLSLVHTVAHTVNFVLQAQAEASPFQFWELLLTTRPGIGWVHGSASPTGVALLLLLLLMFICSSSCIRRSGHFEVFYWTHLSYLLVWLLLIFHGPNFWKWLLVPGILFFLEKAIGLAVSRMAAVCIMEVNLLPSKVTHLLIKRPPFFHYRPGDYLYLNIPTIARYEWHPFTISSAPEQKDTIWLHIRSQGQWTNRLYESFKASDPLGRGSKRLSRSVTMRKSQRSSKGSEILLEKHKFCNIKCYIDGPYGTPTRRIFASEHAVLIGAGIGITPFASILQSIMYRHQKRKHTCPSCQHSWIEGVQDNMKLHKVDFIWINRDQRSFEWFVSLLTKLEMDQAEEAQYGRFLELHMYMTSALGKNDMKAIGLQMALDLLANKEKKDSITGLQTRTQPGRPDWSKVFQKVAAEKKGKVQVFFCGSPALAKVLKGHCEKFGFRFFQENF
NADPH oxidase 2 (Homo sapiens), sequence (P04839 whole entry, looked up): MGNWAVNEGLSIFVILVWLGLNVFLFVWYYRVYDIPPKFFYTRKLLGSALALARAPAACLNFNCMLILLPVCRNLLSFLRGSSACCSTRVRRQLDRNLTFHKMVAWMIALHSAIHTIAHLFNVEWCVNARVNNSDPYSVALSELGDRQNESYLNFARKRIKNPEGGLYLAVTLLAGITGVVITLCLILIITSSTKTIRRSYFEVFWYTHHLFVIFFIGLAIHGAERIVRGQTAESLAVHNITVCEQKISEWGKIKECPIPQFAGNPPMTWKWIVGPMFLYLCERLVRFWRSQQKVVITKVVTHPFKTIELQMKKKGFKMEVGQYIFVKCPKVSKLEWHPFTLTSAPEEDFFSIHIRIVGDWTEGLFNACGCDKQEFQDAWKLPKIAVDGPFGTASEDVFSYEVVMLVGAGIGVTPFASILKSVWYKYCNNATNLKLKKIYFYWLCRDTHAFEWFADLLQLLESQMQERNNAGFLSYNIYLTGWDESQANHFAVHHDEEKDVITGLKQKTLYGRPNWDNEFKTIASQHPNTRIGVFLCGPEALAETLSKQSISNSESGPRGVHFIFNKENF
NADPH oxidase 4 (Homo sapiens), sequence (Q9NPH5 whole entry, looked up): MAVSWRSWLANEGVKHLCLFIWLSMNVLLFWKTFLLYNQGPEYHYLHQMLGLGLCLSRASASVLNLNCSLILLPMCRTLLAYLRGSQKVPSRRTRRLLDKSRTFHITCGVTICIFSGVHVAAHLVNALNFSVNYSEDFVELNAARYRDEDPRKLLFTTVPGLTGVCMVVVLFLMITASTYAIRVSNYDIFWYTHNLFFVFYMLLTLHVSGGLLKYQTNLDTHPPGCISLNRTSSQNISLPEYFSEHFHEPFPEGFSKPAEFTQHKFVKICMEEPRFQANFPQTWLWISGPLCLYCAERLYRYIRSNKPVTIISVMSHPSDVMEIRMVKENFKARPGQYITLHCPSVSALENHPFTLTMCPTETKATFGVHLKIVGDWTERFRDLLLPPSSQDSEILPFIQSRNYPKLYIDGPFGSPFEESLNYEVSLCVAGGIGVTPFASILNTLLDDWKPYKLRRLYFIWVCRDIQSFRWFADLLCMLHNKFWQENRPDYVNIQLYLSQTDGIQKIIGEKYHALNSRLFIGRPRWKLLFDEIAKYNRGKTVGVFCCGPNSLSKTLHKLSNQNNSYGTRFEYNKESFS

Regarding `CO[C@H]1O[C@H](CO)[C@@H](OC(=O)Nc2ccc(Oc3ccccc3)cc2)[C@H](OC(=O)Nc2ccccc2-c2ccccc2)[C@H]1OC(=O)Nc1ccccc1-c1ccccc1`, the z-score in test [1] is 1.38 (inactive); in test [3], 2.14 (inactive); in test [4], 0.647 (inactive); in test [5], 0.55 (inactive); in [6] it was -1.37 (inactive); in test [7], -0.151. Further, the z-score was 1.95 (inactive) in [8], -0.7 (inactive) in test [9] and 0.176 in [10]. In test [2], the composite z-score came to 0.371.
Regarding `CC/C=C/C(=O)N(C[C@@H]1CCCO1)[C@@H]1CC(C(=O)NCCO)=C[C@H](Oc2c(I)cc(CO)cc2OC)[C@H]1O`, the z-score in test [1] was 1.24 (inactive); in test [3] it was 1.05 (inactive); in test [4], -0.433 (inactive); in test [5], 1.31 (inactive); in test [6] it was -1.48 (inactive); in test [7], 1.98. Also, the results for the z-score in [8], in test [9] and in [10] were -0.425 (inactive), 1.5 (inactive) and 1.2, respectively. In test [2], this molecule showed a composite z-score of 0.135.
As for `Cc1ccc(N2C(=O)c3ccccc3[C@@H](C(=O)NCC(F)(F)F)[C@@H]2c2ccc(CO)cc2)nc1`, the z-score was 0.734 (inactive) in [1]; 1.32 (inactive) in [3]; 0.422 (inactive) in test [4]; 0.827 (inactive) in test [5]; 0.38 (inactive) in test [6]; 0.189 in test [7]. The values for the z-score in [8], in [9] and in [10] were 1.22 (inactive), 0.32 (inactive) and -0.914, respectively. The molecule further registered a composite z-score in [2] of -0.0099.
On to `COc1cccc([C@@H]2[C@@H](C)CC[C@H]3C(=O)N4[C@H](c5cccc(OC)c5)[C@@H](C)CC[C@H]4C(=O)N23)c1`, for which the z-score in test [1] was -0.0799 (inactive); in test [3], -0.0074 (inactive); in test [4], -0.69 (inactive); in test [5], -1.21 (inactive); in [6] it was -0.987 (inactive); in [7] it was 3.15. In addition, the z-score in test [8] is 0.181 (inactive); in test [9] it was 0.349 (inactive); in test [10] it was 0.796. Further, in [2], the composite z-score is -0.234.
For `C[N+](C)(C)CCCC[C@@H]1NC(=O)[C@H]2C[C@@H](C(=O)NCc3ccc(F)cc3)[C@@H](c3cccc(OCCO)c3)N2C1=O`, the z-score in [1] is 0.923 (inactive); in test [3] it was 2.46 (inactive); in test [4], -1.3 (inactive); in [5], -5.77 (inactive); in test [6] it was -2.37 (inactive); in test [7], 0.123. Moreover, the z-score in test [8] was 0.999 (inactive); in test [9], 0.834 (inactive); in [10], 1.53. In [2], this molecule registered a composite z-score of -0.0536.
For `C=CCOC(=O)[C@@H]1[C@H]2C(=O)O[C@H](c3ccccc3)[C@H](c3ccccc3)N2[C@H](c2ccc(OCCOC(=O)[C@H]3C[C@H]4C(=O)N[C@@H](CCCCNC(C)=O)C(=O)N4[C@H]3c3ccc(O)cc3)cc2)[C@@]12C(=O)Nc1ccc(I)cc12`, the z-score in test [1] was -0.725 (inactive); in test [3], 2.99 (inactive); in test [4] it was 1.92 (inactive); in test [5] it was 0.855 (inactive); in test [6], 1.23 (inactive); in [7], 1.3. Moreover, the z-score in test [8] is 2.16 (inactive); in test [9], 1.27 (inactive); in [10], 1.64. The molecule further had a composite z-score in test [2] of 0.325.
Consider `C=C(COC)/C(=C/C[C@@H](OC(C)=O)c1cccc(OCCO)c1)c1cc(C(=O)OC)ccc1OC`, for which the z-score is 1.37 (inactive) in test [1]; 15.7 (active) in test [3]; 0.098 (inactive) in [4]; 0.363 (inactive) in test [5]; -1.44 (inactive) in test [6]; -0.316 in [7]. Also, the results for the z-score in test [8], in test [9] and in [10] were 1.51 (inactive), 1.28 (inactive) and -1.1, respectively. The molecule further yielded a composite z-score in test [2] of 0.0319.
As to `C[C@H]1COC(=O)[C@@H]2CCCN2C(=O)[C@@H](C)COC(=O)[C@@H]2CCCN2C1=O`, the z-score in [1] was 0.407 (inactive); in test [3], -0.0889 (inactive); in [4], 0.0593 (inactive); in test [5], 0.425 (inactive); in test [6], -0.187 (inactive); in test [7], 0.33. Also, the values for the z-score in [8], in test [9] and in [10] were 0.764 (inactive), 0.382 (inactive) and -0.406, respectively. Moreover, the composite z-score in test [2] is -0.147.
`O=C1NC(=O)C2C1C=CC(C(O)C=Cc1ccc([N+](=O)[O-])cc1)N2Nc1ccccn1` (stereo not given): the z-score in test [1] is -0.297 (inactive); in [3] it was 0.273 (inactive); in [4], 1.27 (inactive); in test [5], 0.0385 (inactive); in test [6], 1 (inactive); in [7], -0.831. The z-score in test [8] is 0.258 (inactive); in [9], -2.01 (inactive); in [10], -1.52. In test [2], this molecule came in with a composite z-score of 0.0457.
Regarding `COC(=O)[C@@]1(Cc2ccc(OC)cc2)[C@H]2c3cc(C(=O)N(C)C)n(CCc4ccc(OC)c(Br)c4)c3C[C@H]2CN1C(=O)c1ccccc1`, the z-score in test [1] was -1.52 (inactive); in test [3] it was 3.73 (inactive); in [4], 1.39 (inactive); in [5], 0.307 (inactive); in [6] it was 1.35 (inactive); in [7], -0.21. Moreover, the z-score is -0.052 (inactive) in test [8], 0.493 (inactive) in [9] and 0.527 in test [10]. The same molecule returned a composite z-score in [2] of 1.61.
On to `COc1cc2c(cc1OC)CN(C(=O)[C@@H]1[C@H]3C(=O)O[C@H](c4ccccc4)[C@H](c4ccccc4)N3[C@H](c3ccccc3OCCO)[C@@]13C(=O)Nc1ccccc13)CC2`, for which the z-score in test [1] was 1.47 (inactive); in test [3], 8.6 (active); in [4], 3.56 (inactive); in test [5], -0.0442 (inactive); in test [6], 2.22 (inactive); in [7] it was 0.206. The z-score in [8] was 1.67 (inactive); in test [9], 1.02 (inactive); in [10], 0.901. The molecule further showed a composite z-score in test [2] of 0.551.
Regarding `C=CCc1cccc([C@H]2N[C@H](C(=O)O)CC[C@@H]2C)c1`, the z-score is 0.574 (inactive) in [1]; 0.734 (inactive) in test [3]; 1.15 (inactive) in test [4]; 0.794 (inactive) in test [5]; 0.443 (inactive) in test [6]; -0.167 in test [7]. The z-score in test [8] is 0.183 (inactive); in test [9] it was 0.773 (inactive); in test [10], 0.0482. The composite z-score in [2] was -0.237.
Turning to `O=C(NCC(F)(F)F)[C@@H]1c2ccccc2C(=O)N(Cc2ccccc2Cl)[C@H]1c1ccc(CO)cc1`, the z-score in test [1] is 0.774 (inactive); in [3] it was 1.88 (inactive); in test [4] it was 0.839 (inactive); in test [5] it was 0.62 (inactive); in test [6], 0.157 (inactive); in test [7], -0.217. Moreover, the z-score is -0.138 (inactive) in test [8], 0.22 (inactive) in test [9] and -0.0659 in [10]. Further, the composite z-score in test [2] was -0.27.

The values are drawn from PubChem BioAssay.
